{"source": "PubChem BioAssay AID2825", "about": "(Sanford-Burnham Center for Chemical Genomics, 2010)", "note": "The whole screen tested about 330,000 compounds, of which about 1,300 (0.39%) were called active. What follows is part of a selection rich in actives, with near analogues and random picks from the rest. A number with no mark means an inactive call.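 The calls were made as follows: active = inhibition of 50% or more; inactive = inhibition below 50%.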"}
{"assay": "blockers of yeast NLRP3/ASC/caspase-1 reporter – luminescence, uHTS, primary screen (AID 2825);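 also: plate controls were induced DMSO wells for no effect and uninduced yeast grown without galactose for full effect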", "settings": "Yeast reconstituted NLRP3/ASC/caspase-1, beta-gal luminescence, 24 h; at 10 µM; hits give high values"}
{"smiles": "CCCn1c(=O)c(C(=O)Nc2cc(C)ccn2)c(O)c2ccccc21", "inhibition": "18.1%"}
{"smiles": "CC(C)NC(=S)NN=C1CCCCCCCCCCC1", "inhibition": "26.8%"}
{"smiles": "CCN(CC)C(=O)c1sc2nc(-c3ccccc3)ccc2c1N", "inhibition": "20.7%"}
{"smiles": "Cc1cccc(N=C2SC(C)CN2C(=O)CN2C(=O)NC3(CCCC3)C2=O)c1", "note": "(stereo not given)", "inhibition": "-3.71%"}
{"smiles": "CC(C)(C)NC(=O)CN(C(=O)c1ccc(Cl)nc1)c1cccc2ccccc12", "inhibition": "13.4%"}
{"smiles": "CCn1nc(C(=O)NNS(=O)(=O)c2cc(/C=C/C(=O)O)cc(OC)c2OC)c2ccccc2c1=O", "inhibition": "-0.224%"}
{"smiles": "C=CCC1(CC=C)CCCN1C(=O)CC1C(=O)NCCN1Cc1ccccc1OC", "note": "(stereo not given)", "inhibition": "4.65%"}
{"smiles": "O=C(CC(O)(C(F)(F)F)C(F)(F)F)Nc1ccc(Cl)c(Cl)c1", "inhibition": "78.6% (active)"}
{"smiles": "CC1CCN(Cc2nc3c(c(=O)n(C)c(=O)n3C)n2CCc2ccccc2)CC1", "inhibition": "21.2%"}
{"smiles": "Cc1ccc(NS(=O)(=O)c2cccs2)cc1S(=O)(=O)N1CCCCCC1", "inhibition": "8.88%"}
{"smiles": "CCc1noc(C)c1C(=O)Nc1nc2ccc(OC)cc2s1", "inhibition": "70.8% (active)"}
{"smiles": "CN(C)/C=C1/Nc2ccccc2C1=O", "inhibition": "12%"}
{"smiles": "CC(=O)NC(CC(=O)Nc1ccc(S(=O)(=O)N2CCOCC2)cc1)c1ccccc1", "note": "(stereo not given)", "inhibition": "8.22%"}
{"smiles": "O=C(CCNC(=O)c1ccccc1)NN=Cc1ccc(Br)o1", "inhibition": "20.8%"}
{"smiles": "COc1cc(C(=O)OCc2cc(=O)n3ccsc3n2)ccc1OC(C)C", "inhibition": "16.3%"}
{"smiles": "CCOc1ccc(C(O)Cc2nc3ccccc3n2C)cc1", "note": "(stereo not given)", "inhibition": "32.1%"}
{"smiles": "CCc1cc(-c2n[nH]c(=S)n2CC(C)C)cs1", "inhibition": "29.7%"}
{"smiles": "COc1ccc(NC(=O)CN(C)C(=O)Cc2coc3cc(C)c(C)cc23)cc1", "inhibition": "17.5%"}
{"smiles": "Cc1ccnc(-n2sc3ccccc3c2=O)n1", "inhibition": "6.74%"}
{"smiles": "Cc1nn(CCOc2ccccc2)c(=O)n1-c1ccccc1F", "inhibition": "-0.993%"}
{"smiles": "O=C(c1ccc(S(=O)(=O)N2CCCC2)cc1)N1CCN(c2ccccc2F)CC1", "inhibition": "11.6%"}
{"smiles": "CC1CCN(c2oc(-c3ccccc3F)nc2C#N)CC1", "inhibition": "26.9%"}
{"smiles": "C/C(=N/OC(=O)c1ccc(Br)cc1)c1ccc(C)cc1", "inhibition": "25.5%"}
{"smiles": "CC(C(=O)N=Nc1c(O)n(C)c2ccc(Br)cc12)n1cnc2ccccc2c1=O", "note": "(stereo not given)", "inhibition": "7.45%"}
{"smiles": "Cc1c(C(=O)Nc2ccccn2)oc2ccc(Br)cc12", "inhibition": "28.4%"}
{"smiles": "O=C(CSc1ncnc2c1oc1ccccc12)NC1CCCC1", "inhibition": "52% (active)"}
{"smiles": "O=C(Nc1ccccc1)c1cc2ccccc2[nH]1", "inhibition": "58.5% (active)"}
{"smiles": "CCCN(CCc1ccccc1)C1CCc2c(O)cccc2C1", "note": "(stereo not given)", "inhibition": "22.2%"}
{"smiles": "CCC(C)Sc1nc2c(cnn2-c2ccc(F)cc2)c(=O)[nH]1", "note": "(stereo not given)", "inhibition": "-8.33%"}
{"smiles": "CCOC(=O)c1c(C)[nH]c(C(=O)COc2ccc3c(c2)OCO3)c1C", "inhibition": "79.9% (active)"}
{"smiles": "O=C(O)CC1=C(Nc2ccccc2)C(=O)N(c2ccccc2)C1c1ccc(Cl)cc1", "note": "(stereo not given)", "inhibition": "15%"}
{"smiles": "COc1ccccc1C(=O)Nc1ccc(NC(=O)c2ccco2)c(C)c1", "inhibition": "50.8% (active)"}
{"smiles": "O=[N+]([O-])c1cccc(/C=N/Nc2ncc(Br)cn2)c1", "inhibition": "68.1% (active)"}
{"smiles": "O=S(=O)(N1CCOCC1)N1CCN(c2ccccc2F)CC1", "inhibition": "7.74%"}
{"smiles": "O=C(N/N=C/c1cccc([N+](=O)[O-])c1)C1CC(=O)N(c2ccc(Br)cc2)C1", "note": "(stereo not given)", "inhibition": "4.22%"}
{"smiles": "CCOC(=O)C1CCN(C(=O)CC2C(=O)N(Cc3ccccc3)C(C)c3nc4ccccc4n32)CC1", "note": "(stereo not given)", "inhibition": "-3.2%"}
{"smiles": "CCOc1ccc(N2C(=O)CSC2=NC#N)cc1", "inhibition": "11.9%"}
{"smiles": "Cc1cc(O)c(C(=O)/C=C/c2c(F)c(F)c(F)c(F)c2F)c(=O)o1", "inhibition": "12.5%"}
{"smiles": "CC1(C)CCSC(/C=C/c2ccccc2)=N1", "inhibition": "85.7% (active)"}
{"smiles": "COc1ccc(OCC(=O)NCCS(=O)(=O)N2CCN(c3ccc(F)cc3)CC2)cc1", "inhibition": "7.19%"}
{"smiles": "Cc1cccc(NC(=S)NC(=O)c2ccc(Br)o2)c1", "inhibition": "57.6% (active)"}
{"smiles": "Cc1ccccc1S(=O)(=O)Cc1ccc(C(=O)NCCN2CCCCC2C)o1", "note": "(stereo not given)", "inhibition": "13.3%"}
{"smiles": "CN1CCN(c2ccc(S(=O)(=O)N3CCOCC3)cc2NC(=O)CCc2ccccc2)CC1", "inhibition": "12.1%"}
{"smiles": "O=C(COC(=O)c1cc[n+]([O-])cc1)Nc1ccc(Cl)c(C(F)(F)F)c1", "inhibition": "-2.4%"}
{"smiles": "O=C(Cc1ccc(S(=O)(=O)N2CCCC2)s1)NC1CCCCCC1", "inhibition": "7.38%"}
{"smiles": "COc1ccc(CCNS(=O)(=O)c2ccc(Cl)s2)cc1OC", "inhibition": "11%"}
{"smiles": "O=C(COc1cccc(F)c1)Oc1ccc(C(=O)c2ccccc2)cc1", "inhibition": "-40.2%"}
{"smiles": "CC1CCN(C(=S)NC(=O)c2ccccc2Br)CC1", "inhibition": "15.7%"}
{"smiles": "CCCc1nc2c(c(=O)c3ccccc3n2C)c(=O)n1C1CCCCCC1", "inhibition": "64.7% (active)"}
{"smiles": "COc1ccc(S(=O)(=O)N2CCOC23CCN(S(=O)(=O)c2ccc([N+](=O)[O-])cc2)CC3)cc1", "inhibition": "23.5%"}
{"smiles": "Cc1c(C(=O)N2CCCc3ccccc32)oc2ccccc12", "inhibition": "51.5% (active)"}
{"smiles": "Cc1ccccc1N1CCN(C2CCCN(C(=O)c3ocnc3C)C2)CC1", "note": "(stereo not given)", "inhibition": "25.2%"}
{"smiles": "CSc1ccc(CN(C)CC(=O)NCc2ccc(F)cc2)cc1", "inhibition": "30.5%"}
{"smiles": "CCCn1c(SCC(=O)Nc2ccc(C)c(S(=O)(=O)N3CCOCC3)c2)n[nH]c1=O", "inhibition": "4.23%"}
{"smiles": "FC(F)(F)c1cccc(NC(=S)Nc2cccc(Cl)c2)c1", "inhibition": "2.63%"}
{"smiles": "O=C(c1ccccc1)c1cc(-c2ccccn2)c(N2CCOCC2)s1", "inhibition": "-6.23%"}
{"smiles": "CCN1CCN(c2sc(S(C)(=O)=O)nc2S(=O)(=O)c2ccc(Cl)cc2)CC1", "inhibition": "2.79%"}
{"smiles": "CC(=NCc1ccc2c(c1)OCO2)C1=C(O)c2ccccc2C1=O", "inhibition": "57.8% (active)"}
{"smiles": "COc1ccc(CC(=O)Nc2sc(Cc3ccccc3)c(C)c2C(N)=O)cc1", "inhibition": "25.1%"}
{"smiles": "CN(Cc1nc2ccccc2s1)C(=O)c1ccc(F)cc1", "inhibition": "14.9%"}
{"smiles": "COCCNC(=S)N1CCN(C)CC1", "inhibition": "5.02%"}
{"smiles": "COc1ccccc1OCc1nc2ccccc2s1", "inhibition": "59.6% (active)"}
{"smiles": "CC(C)C(=O)Nc1ccc2c(c1)oc1ccccc12", "inhibition": "56.7% (active)"}
{"smiles": "COc1cc(OC)cc(-c2cc3nc(C4CCN(C(=O)OC(C)(C)C)CC4)cc(=O)n3[nH]2)c1", "inhibition": "18.1%"}
{"smiles": "O=C1C=CN2CCCC2CC1", "note": "(stereo not given)", "inhibition": "-5.59%"}
{"smiles": "COc1ccccc1C1C(C#N)=C(N)Oc2c1c(-c1ccccc1)nn2-c1ccccc1", "note": "(stereo not given)", "inhibition": "9.88%"}
{"smiles": "Cc1ccc(-c2cn(S(=O)(=O)c3cccc([N+](=O)[O-])c3)nc2N)cc1", "inhibition": "-10.8%"}
{"smiles": "O=C(Oc1c(-c2ccco2)oc2ccccc2c1=O)c1cccnc1", "inhibition": "54.3% (active)"}
{"smiles": "Fc1ccc2cnc(-c3ccccc3)cc2c1", "inhibition": "34.3%"}
{"smiles": "O=C(COc1ccc(Br)cc1F)NC1CCN(Cc2ccccc2)CC1", "inhibition": "23%"}
{"smiles": "COc1cc(C(=O)N2CCN(C)CC2)cc(OC)c1OC", "inhibition": "9.48%"}
{"smiles": "Cc1ccc(-c2nn(C(C)(C)C)c3ncnc(N)c23)cc1", "inhibition": "90.7% (active)"}
{"smiles": "CC(NC(=O)COC(=O)CCC(=O)c1ccc(Cl)cc1)c1ccccc1", "note": "(stereo not given)", "inhibition": "6.94%"}
{"smiles": "Cc1sc2ncnc(Sc3nc4ccccc4s3)c2c1C", "inhibition": "6.48%"}
{"smiles": "Cc1cc(=O)oc2cc(NC(=O)C(C)Oc3ccccc3)ccc12", "note": "(stereo not given)", "inhibition": "10.8%"}
{"smiles": "CC(C)n1c(COc2ccccc2)nc2ccccc21", "inhibition": "57.2% (active)"}
{"smiles": "CC(C)Sc1ncnc2c1cnn2-c1ccccc1", "inhibition": "50.5% (active)"}
{"smiles": "O=C(CNC(=O)c1ccc(Br)o1)Nc1ccccc1", "inhibition": "22.4%"}
{"smiles": "COc1ccc2[nH]c(C(=O)Nc3ccccc3Cl)cc2c1", "inhibition": "-3.34%"}
{"smiles": "Cc1ccc(C)c(N2CCN(C(=O)Cn3ncn4cccc4c3=O)CC2)c1", "inhibition": "-5.29%"}
{"smiles": "O=C(COC(=O)CCc1c[nH]c(=O)[nH]1)Nc1ccccc1Cl", "inhibition": "-10.9%"}
{"smiles": "O=C(COc1ccccc1F)Nc1nc(-c2ccccn2)cs1", "inhibition": "52.9% (active)"}
{"smiles": "O=C(CSc1nnc2c(n1)[nH]c1ccccc12)NC1CCCCC1", "inhibition": "18.6%"}
{"smiles": "CCOC(=O)C1CCN(Cc2c(C(=O)N3CCOCC3)nc3c(C)cccn23)CC1", "inhibition": "9.59%"}
{"smiles": "CN(C)c1ccnc2sc(C(=O)c3ccccc3)c(N)c12", "inhibition": "64.4% (active)"}
{"smiles": "COCCCNC(=O)/C=C/c1ccc(OCc2c(F)cccc2Cl)cc1", "inhibition": "50.9% (active)"}
{"smiles": "Oc1ccc(Br)cc1/C=N/Nc1ccccn1", "inhibition": "51.7% (active)"}
{"smiles": "Oc1ccc(/C=N/Nc2ccc(C(F)(F)F)cn2)cc1O", "inhibition": "11.3%"}
{"smiles": "O=C(NCC1CCCO1)c1ccc(S(=O)(=O)Nc2ccc(F)cc2)cc1", "note": "(stereo not given)", "inhibition": "16.8%"}
{"smiles": "CC(Oc1ccc2c(-c3ccccc3)cc(=O)oc2c1)C(=O)NC(Cc1c[nH]c2ccccc12)C(=O)O", "note": "(stereo not given)", "inhibition": "18.5%"}
{"smiles": "C=C(C)c1cccc(C(C)(C)NC(=O)NCCN(CC)CC)c1", "inhibition": "5.58%"}
{"smiles": "O=C(OCc1cc2ccccc2[nH]c1=O)c1cccnc1", "inhibition": "11.2%"}
{"smiles": "CCCCNC(=O)C1(O)c2ccccc2NC(=O)N1c1ccc(Cl)cc1", "note": "(stereo not given)", "inhibition": "3.8%"}
{"smiles": "CCCCC(=O)Nc1ccccc1N1CCN(c2ccc(F)cc2)CC1", "inhibition": "17.7%"}
{"smiles": "O=C1CSC(=S)N1c1ccc(Cl)c(Cl)c1", "inhibition": "41.8%"}
{"smiles": "C=CCn1c(CNS(=O)(=O)c2ccc(Br)cc2)nnc1SC", "inhibition": "14.4%"}
{"smiles": "CC(C)NS(=O)(=O)c1ccc(OCC(=O)NC2CCCCCC2)cc1", "inhibition": "10.4%"}
{"smiles": "Cc1ccc(-n2cnc3ncnc(-c4ccccc4)c32)cc1", "inhibition": "7.02%"}
{"smiles": "CC1(C)Cc2c(sc3nc(SCC(=O)NCc4ccccc4)n(-c4ccccc4)c(=O)c23)CS1", "inhibition": "-8.33%"}
{"smiles": "N#Cc1nc(COc2ccc(-c3ccccc3)cc2)oc1NCc1cccnc1", "inhibition": "2.98%"}
